Source: PubChem BioAssay (Tox21)
Records with an inconclusive call do not appear. Activity calls are given as the source filed them. Unless noted, calls follow the shape of the dose curve; as a rule, active = well fitted curve in the direction sought with a large enough effect in the repeat runs; inconclusive = weak or mixed curves; inactive = no such curve, though single readings can be large; an effect the other way counts as inactive or inconclusive.

Assays:
[1] = qHTS assay to identify small molecule that activate the aryl hydrocarbon receptor (AhR) signaling pathway - cell viability counter screen (AID 743086);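 also: HepG2 liver cells carrying the AhR DRE luciferase reporter; series mostly up to about 70 µM; nearly all actives have a fitted effect of over 45% in size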
Procedure, shortened: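 Cytotoxicity counter screen: CellTiter-Fluor signal (30 min, 37 C) in 4000 HepG2 cells/well carrying the DRE-luciferase reporter, following 24 h compound exposure at 37 C.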

[2] = qHTS assay to identify small molecule antagonists of the peroxisome proliferator-activated receptor gamma (PPARg) signaling pathway - cell viability counter screen (AID 743194); also: nearly all actives have a fitted effect of over 55% in size
Procedure, shortened: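 Viability was measured as CellTiter-Glo luminescence in GeneBLAzer PPARg UAS-bla HEK293H cells. These cells had been exposed 17 h at 37 C to compounds together with rosiglitazone at 50 nM final, with the beta-lactamase readout taken in the same wells.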

[3] = qHTS assay for small molecule agonists of the antioxidant response element (ARE) signaling pathway - cell viability counter screen (AID 743203; calls by dose curve; also: nearly all actives have a fitted effect of over 55% in size)
Procedure, shortened: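 Viability counter screen: stably transfected ARE-bla HepG2 line, 16 hrs compound exposure at 37C/5% CO2, ATP-based CellTiter-Glo luminescence measured in the reporter wells.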

[4] = qHTS assay to identify small molecule agonists of the peroxisome proliferator-activated receptor delta (PPARd) signaling pathway - cell viability counter screen (AID 743211); also: nearly all actives have a fitted effect of over 55% in size
Procedure, shortened: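 HEK293H PPARd-bla, 3000 cells/well; 5 h preincubation 37C/5% CO2; cpd in DMSO, 17 h 37C; B/G FRET substrate 2 h RT; CellTiter-Glo 30 min RT, luminescence.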

[5] = qHTS assay to identify small molecule agonists of the farnesoid-X-receptor (FXR) signaling pathway - cell viability counter screen (AID 743218); also: nearly all actives have a fitted effect of over 45% in size
Procedure, shortened: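 Viability of FXR-bla HEK 293T cells is measured by ATP-based CellTiter-Glo luminescence following 16 h compound treatment at 37 C and a prior 2 h room-temperature beta-lactamase substrate step.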

[6] = qHTS assay to identify small molecule antagonists of the farnesoid-X-receptor (FXR) signaling pathway - cell viability counter screen (AID 743221; active = well fitted cell-killing curve with a large enough effect in the repeat runs, not every such curve was filed as active; also: nearly all actives have a fitted effect of over 50% in size)
Procedure, shortened: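 Luminescence from CellTiter-Glo measures cytotoxicity in GeneBLAzer FXR-UAS-bla HEK 293T cells. Cells were exposed to compounds with 50 uM chenodeoxycholic acid (final) for 16 h at 37 C, in wells also used for the reporter readout.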

[7] = target: Vitamin D3 receptor (Homo sapiens) (UniProt P11473); assay: qHTS assay to identify small molecule agonists of the vitamin D receptor (VDR) signaling pathway (AID 743222; calls by dose curve)
Chain of Vitamin D3 receptor (Homo sapiens) (P11473 whole entry, looked up): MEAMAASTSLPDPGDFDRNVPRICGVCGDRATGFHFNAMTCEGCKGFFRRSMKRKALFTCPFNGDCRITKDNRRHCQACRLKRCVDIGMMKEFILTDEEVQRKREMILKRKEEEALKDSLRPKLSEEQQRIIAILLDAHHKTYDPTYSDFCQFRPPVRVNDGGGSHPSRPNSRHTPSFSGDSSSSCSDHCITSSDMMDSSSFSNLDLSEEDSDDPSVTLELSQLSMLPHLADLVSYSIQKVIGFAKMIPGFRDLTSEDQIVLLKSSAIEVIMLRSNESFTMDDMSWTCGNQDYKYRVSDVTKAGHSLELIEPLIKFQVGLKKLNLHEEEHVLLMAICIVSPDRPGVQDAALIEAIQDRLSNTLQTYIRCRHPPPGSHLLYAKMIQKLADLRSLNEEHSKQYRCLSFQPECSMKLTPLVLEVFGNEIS
Procedure, shortened: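 Fluorescence from cleaved LiveBLAzer B/G FRET substrate served as readout. VDR-bla cells had been treated 16 h at 37C with test compounds in DMSO, following a 4 h settling period, and substrate was loaded for 2 h at RT.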

[8] = target: Vitamin D3 receptor (Homo sapiens) (UniProt P11473); assay: qHTS assay to identify small molecule antagonists of the vitamin D receptor (VDR) signaling pathway (AID 743223; active = well fitted inhibition curve with a large enough effect in the signal ratio in the repeat runs, not every such curve was filed as active; the % refers to the signal ratio)
Procedure, shortened: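 Antagonist mode uses 1alpha,25-dihydroxyvitamin D3 at 3 nM final as stimulus. VDR-bla cells receive compounds in DMSO, incubate 16 h at 37C, then a beta-lactamase FRET substrate for 2 h at room temperature before fluorescence measurement.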

[9] = qHTS assay to identify small molecule agonists of the vitamin D receptor (VDR) signaling pathway - cell viability counter screen (AID 743224); also: series mostly up to about 63 µM; nearly all actives have a fitted effect of over 50% in size
Procedure, shortened: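 Compounds were pin-transferred onto VDR-bla cells plated 4 h earlier; following 16 h incubation at 37C, cell viability was quantified by CellTiter-Glo luminescence after 30 min at room temperature.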

[10] = qHTS assay for small molecule agonists of the antioxidant response element (ARE) signaling pathway (AID 743202; active = well fitted activation curve with a large enough effect in the signal ratio in the repeat runs, not every such curve was filed as active; the % refers to the signal ratio)
Procedure, shortened: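 After 16 hours of compound treatment at 37 C, HepG2 cells with a stably integrated ARE-driven beta-lactamase reporter were loaded 2 hours at room temperature with LiveBLAzer B/G FRET substrate and fluorescence intensity measured.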

[11] = qHTS assay for small molecule activators of the heat shock response signaling pathway - cell viability counter screen (AID 743209); also: nearly all actives have a fitted effect of over 50% in size
Procedure, shortened: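 Viability of HSE-bla HeLa cells is measured with CellTiter-Glo in the wells already used for the reporter read. Compound exposure lasts 5 h at 37 C, and luminescence is read after 30 min at room temperature.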

[12] = qHTS assay for small molecule activators of the heat shock response signaling pathway (AID 743210; active = well fitted activation curve with a large enough effect in the signal ratio in the repeat runs, with a control signal flat, not every such curve was filed as active; the % refers to the signal ratio; also: series mostly up to about 63 µM)
Procedure, shortened: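 Compound exposure lasted 5 h at 37 C in HeLa cells carrying a heat-shock-element-driven beta-lactamase reporter. Read-out: fluorescence intensity after 2.5 h room-temperature loading with LiveBLAzer B/G FRET substrate.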

[13] = target: Peroxisome proliferator-activated receptor delta (Homo sapiens) (UniProt Q03181); assay: qHTS assay to identify small molecule agonists of the peroxisome proliferator-activated receptor delta (PPARd) signaling pathway (AID 743212; calls by dose curve;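 also: HEK293H cells with PPARd UAS beta-lactamase reporter GeneBLAzer system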)
Chain of Peroxisome proliferator-activated receptor delta (Homo sapiens) (Q03181 whole entry, looked up): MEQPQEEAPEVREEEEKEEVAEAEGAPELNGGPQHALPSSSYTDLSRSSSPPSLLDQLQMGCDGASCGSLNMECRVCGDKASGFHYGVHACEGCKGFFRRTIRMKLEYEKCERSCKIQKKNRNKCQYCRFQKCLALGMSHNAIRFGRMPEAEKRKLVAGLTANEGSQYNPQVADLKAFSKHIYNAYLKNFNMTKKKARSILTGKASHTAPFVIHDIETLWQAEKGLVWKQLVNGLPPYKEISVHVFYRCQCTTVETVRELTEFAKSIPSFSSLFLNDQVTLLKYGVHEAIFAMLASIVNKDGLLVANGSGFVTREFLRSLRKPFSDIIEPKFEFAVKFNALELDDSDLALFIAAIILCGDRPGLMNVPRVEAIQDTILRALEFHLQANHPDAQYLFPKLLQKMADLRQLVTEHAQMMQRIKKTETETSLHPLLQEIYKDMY
Procedure, shortened: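 Beta-lactamase reporter readout: a ratiometric FRET signal from the LiveBLAzer substrate after 2 h at room temperature. Compound exposure at 37 °C in PPARδ-bla HEK293H cells driven by an upstream activator sequence.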

[14] = qHTS assay to identify small molecule antagonists of the peroxisome proliferator-activated receptor delta (PPARd) signaling pathway - cell viability counter screen (AID 743213); also: nearly all actives have a fitted effect of over 50% in size
Procedure, shortened: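 Luminescence from CellTiter-Glo, added after the bla read and incubated 30 min at room temperature, gives viability of HEK293H PPARd-bla cells exposed to compounds for 17 h at 37 C with 300 nM L165041.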

[15] = target: Peroxisome proliferator-activated receptor delta (Homo sapiens) (UniProt Q03181); assay: qHTS assay to identify small molecule antagonists of the peroxisome proliferator-activated receptor delta (PPARd) signaling pathway (AID 743215; active = well fitted inhibition curve with a large enough effect in the signal ratio in the repeat runs, not every such curve was filed as active; the % refers to the signal ratio;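 also: cells stimulated with agonist L165041 at 300 nM final during compound exposure; series mostly up to about 62 µM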)
Procedure, shortened: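 Plated HEK293H PPARd-bla cells rested 5 h at 37 C and 5% CO2. Compound, then agonist L165041 at 300 nM final, was added; 17 h at 37 C followed. Substrate loading, 2 h room temperature, fluorescence measured.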

[16] = target: Peroxisome proliferator-activated receptor gamma (Homo sapiens) (UniProt P37231); assay: qHTS assay to identify small molecule antagonists of the peroxisome proliferator-activated receptor gamma (PPARg) signaling pathway (AID 743191; calls by dose curve; also: series mostly up to about 63 µM; nearly all actives have a fitted effect of over 30% in size)
Chain of Peroxisome proliferator-activated receptor gamma (Homo sapiens) (P37231 whole entry, looked up): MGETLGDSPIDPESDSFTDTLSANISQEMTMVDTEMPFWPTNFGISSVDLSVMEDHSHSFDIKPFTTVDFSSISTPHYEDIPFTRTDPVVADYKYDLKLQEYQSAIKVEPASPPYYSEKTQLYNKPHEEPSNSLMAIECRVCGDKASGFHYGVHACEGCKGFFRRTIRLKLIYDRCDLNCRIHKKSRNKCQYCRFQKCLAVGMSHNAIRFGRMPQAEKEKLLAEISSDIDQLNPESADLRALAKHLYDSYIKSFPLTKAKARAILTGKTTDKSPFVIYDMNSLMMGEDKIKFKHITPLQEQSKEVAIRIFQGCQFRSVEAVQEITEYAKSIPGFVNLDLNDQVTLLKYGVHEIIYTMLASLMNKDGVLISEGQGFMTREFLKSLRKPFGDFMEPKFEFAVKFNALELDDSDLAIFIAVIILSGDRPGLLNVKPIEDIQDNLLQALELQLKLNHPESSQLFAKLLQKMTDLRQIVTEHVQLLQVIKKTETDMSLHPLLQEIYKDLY
Procedure, shortened: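 Beta-lactamase reporter under UAS control in HEK293H PPARg-bla cells; compound treatment 17 h at 37C. Read-out: fluorescence intensity after 1 h room-temperature incubation with LiveBLAzer B/G FRET substrate.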

[17] = target: Bile acid receptor (Homo sapiens) (UniProt Q96RI1); assay: qHTS assay to identify small molecule agonists of the farnesoid-X-receptor (FXR) signaling pathway (AID 743220; active = well fitted activation curve with a large enough effect in the signal ratio in the repeat runs, not every such curve was filed as active; the % refers to the signal ratio)
Chain of Bile acid receptor (Homo sapiens) (Q96RI1 whole entry, looked up): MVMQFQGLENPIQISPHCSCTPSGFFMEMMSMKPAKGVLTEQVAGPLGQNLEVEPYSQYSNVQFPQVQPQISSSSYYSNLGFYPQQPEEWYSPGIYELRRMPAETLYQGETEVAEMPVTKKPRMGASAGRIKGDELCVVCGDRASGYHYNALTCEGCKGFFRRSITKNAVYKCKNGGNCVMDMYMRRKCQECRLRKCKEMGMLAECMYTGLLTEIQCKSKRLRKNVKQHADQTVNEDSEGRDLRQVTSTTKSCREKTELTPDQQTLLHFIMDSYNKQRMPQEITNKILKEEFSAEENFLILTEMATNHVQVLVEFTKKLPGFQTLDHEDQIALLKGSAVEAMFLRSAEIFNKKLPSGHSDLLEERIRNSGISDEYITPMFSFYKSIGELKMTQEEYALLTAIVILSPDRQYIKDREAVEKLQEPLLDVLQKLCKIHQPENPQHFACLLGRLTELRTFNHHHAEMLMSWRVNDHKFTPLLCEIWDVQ
Procedure, shortened: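 FXR-UAS-bla HEK 293T cells carrying a UAS-driven beta-lactamase reporter were plated for 5 h at 37C/5% CO2, then exposed to DMSO-dissolved Tox21 10K compounds for 16 h at 37C. A LiveBLAzer B/G FRET substrate was loaded for 2 h at room temperature before fluorescence reading.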

[18] = target: Bile acid receptor (Homo sapiens) (UniProt Q96RI1); assay: qHTS assay to identify small molecule antagonists of the farnesoid-X-receptor (FXR) signaling pathway (AID 743217; active = well fitted inhibition curve with a large enough effect in the signal ratio in the repeat runs, not every such curve was filed as active; the % refers to the signal ratio)
Procedure, shortened: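 Screen of the Tox21 10K library in quantitative HTS format using FXR-UAS-bla HEK 293T reporter cells. Agonist chenodeoxycholic acid, 50 uM final, added with compounds; 16 h incubation at 37 °C; beta-lactamase FRET fluorescence measured.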

[19] = target: Peroxisome proliferator-activated receptor gamma (Homo sapiens) (UniProt P37231); assay: qHTS assay to identify small molecule agonists of the peroxisome proliferator-activated receptor gamma (PPARg) signaling pathway (AID 743094; active = well fitted activation curve with a large enough effect in the signal ratio in the repeat runs, not every such curve was filed as active; the % refers to the signal ratio)
Procedure, shortened: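 Reporter activation was scored by fluorescence of cleaved LiveBLAzer B/G substrate (1 h, room temperature) in PPARg-bla HEK293H cells previously treated 17 h at 37C with DMSO-dissolved compounds.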

Measured: Potency

NCCCC(N)(C(=O)O)C(F)F (stereo not given)
inactive: [1] | [2] | [3] | [4] | [5] | [6] | [7] | [8] | [9]

CC[N+](CC)(CC)CCOc1cccc(OCC[N+](CC)(CC)CC)c1OCC[N+](CC)(CC)CC
not listed: [5] | [7] | [8] | [16] | [17] | [18] | [19]
inactive: all other assays above

O=C(O)CCCC[P+](c1ccccc1)(c1ccccc1)c1ccccc1
not listed: [1] | [5] | [8] | [15] | [17] | [18] | [19]
inactive: all other assays above

Nc1ccn([C@@H]2O[C@H](CO)[C@@H](O)C2(F)F)c(=O)n1
not listed: [10] | [15] | [16] | [18] | [19]
inactive: all other assays above

NC(=O)N[C@@H](CCC(=O)O)C(=O)O
not listed: [16] | [19]
inactive: all other assays above

CCN(C=O)CC
not listed: [7] | [10] | [13] | [15] | [16] | [19]
inactive: all other assays above

CC(C)NNC(=O)c1ccncc1
not listed: [7] | [9] | [10] | [14] | [17] | [18] | [19]
inactive: all other assays above

CCCn1cc[n+](C)c1C
not listed: [10] | [16] | [17] | [18] | [19]
inactive: all other assays above

CC(C)CCCO
not listed: [10] | [14] | [16] | [17] | [19]
inactive: all other assays above

C=C(C)C(=O)OCC(O)CO (stereo not given)
not listed: [1] | [7] | [10] | [17] | [19]
inactive: all other assays above

O=C(O)CNC(=O)c1ccccc1
inactive: [1] | [2] | [10] | [3] | [11] | [12] | [13] | [14] | [6] | [9]

NC(=O)N1c2ccccc2CC(=O)c2ccccc21
not listed: [8] | [16] | [17] | [18] | [19]
inactive: all other assays above

NC(=O)NC1N=C([O][Al])NC1=O (stereo not given)
inactive: [16] | [2] | [3] | [4] | [18] | [6] | [9]

O=[N+]([O-])c1cncn1CCN1CCOCC1
not listed: [1] | [13] | [15] | [17] | [18] | [19]
inactive: all other assays above

CCOC(=O)c1ccccc1
not listed: [1] | [5] | [10] | [14] | [17] | [18]
inactive: all other assays above

COCCOCC(OC)OC
not listed: [1] | [15] | [19]
inactive: all other assays above

O=C1NC(=O)C2CC=CCC12 (stereo not given)
not listed: [2] | [5] | [7] | [13] | [15] | [16] | [17] | [19]
inactive: all other assays above
